{
  "source": "paper PMC7862700",
  "about": "“An all-to-all approach to the identification of sequence-specific readers for epigenetic DNA modifications on cytosine”",
  "experiment_in_all_cases": "DAPPL (digital affinity profiling via proximity ligation, sequencing); 10 mM Tris-HCl pH 7.5, 50 mM NaCl, 1 mM DTT, 4% glycerol, room temperature, 30 min; GST-TFs on glutathione beads, 16-mer random dsDNA library, 0.1% formaldehyde crosslink after washing; high values mean tight binding",
  "key": {"FEV": {"biological_target": "T1, FEV (Homo sapiens, UniProt Q99581 1-238)", "T1 sequence": "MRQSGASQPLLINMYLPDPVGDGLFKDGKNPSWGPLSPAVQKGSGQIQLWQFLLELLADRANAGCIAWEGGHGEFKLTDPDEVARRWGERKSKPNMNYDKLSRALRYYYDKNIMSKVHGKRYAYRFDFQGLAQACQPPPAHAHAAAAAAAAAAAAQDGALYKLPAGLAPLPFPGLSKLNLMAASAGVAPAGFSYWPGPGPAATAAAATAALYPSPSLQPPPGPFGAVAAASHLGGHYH", "conditions": "protein: recombinant; tags: N-terminal GST; dsDNA, one strand shown", "method_in_brief": "(§1)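 A tag-only sample was pooled with DNA-barcoded human transcription factors that had been expressed in yeast as GST fusions and captured on glutathione beads. The pools were incubated for 30 min at room temperature with 200 nmole of a random double-stranded 16-mer DNA library in Tris/NaCl/DTT/glycerol buffer, then washed, crosslinked with 0.1% formaldehyde, proximity-ligated (BsaI/T4 ligase, 1 h, 37 °C), PCR-amplified and sequenced on an Illumina NextSeq500. Binding signal is each hexamer's read frequency for a factor divided by its frequency for the tag-only sample.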"}, "ETV5": {"biological_target": "ETV5 (Homo sapiens, UniProt P41161 1-510)", "sequence (P41161 whole entry)": "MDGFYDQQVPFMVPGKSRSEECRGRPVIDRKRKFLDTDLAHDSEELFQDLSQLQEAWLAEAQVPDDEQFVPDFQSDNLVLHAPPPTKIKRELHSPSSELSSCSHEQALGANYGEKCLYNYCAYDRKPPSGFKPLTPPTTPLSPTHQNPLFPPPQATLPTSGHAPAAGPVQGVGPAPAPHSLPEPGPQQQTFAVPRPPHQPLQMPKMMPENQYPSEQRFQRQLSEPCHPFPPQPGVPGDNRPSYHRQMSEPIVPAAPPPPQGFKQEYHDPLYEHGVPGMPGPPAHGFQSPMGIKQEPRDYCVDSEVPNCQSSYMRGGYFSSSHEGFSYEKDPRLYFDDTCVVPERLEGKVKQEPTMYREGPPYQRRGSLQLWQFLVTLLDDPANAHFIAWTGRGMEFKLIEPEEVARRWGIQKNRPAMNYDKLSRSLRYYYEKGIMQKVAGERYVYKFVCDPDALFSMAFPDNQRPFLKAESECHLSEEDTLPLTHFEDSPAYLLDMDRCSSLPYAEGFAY", "conditions": "protein: recombinant; tags: N-terminal GST; dsDNA, one strand shown", "method_in_brief": "as §1"}, "HSF1": {"biological_target": "HSF1 (Homo sapiens, UniProt Q00613 1-529)", "sequence (Q00613 whole entry)": "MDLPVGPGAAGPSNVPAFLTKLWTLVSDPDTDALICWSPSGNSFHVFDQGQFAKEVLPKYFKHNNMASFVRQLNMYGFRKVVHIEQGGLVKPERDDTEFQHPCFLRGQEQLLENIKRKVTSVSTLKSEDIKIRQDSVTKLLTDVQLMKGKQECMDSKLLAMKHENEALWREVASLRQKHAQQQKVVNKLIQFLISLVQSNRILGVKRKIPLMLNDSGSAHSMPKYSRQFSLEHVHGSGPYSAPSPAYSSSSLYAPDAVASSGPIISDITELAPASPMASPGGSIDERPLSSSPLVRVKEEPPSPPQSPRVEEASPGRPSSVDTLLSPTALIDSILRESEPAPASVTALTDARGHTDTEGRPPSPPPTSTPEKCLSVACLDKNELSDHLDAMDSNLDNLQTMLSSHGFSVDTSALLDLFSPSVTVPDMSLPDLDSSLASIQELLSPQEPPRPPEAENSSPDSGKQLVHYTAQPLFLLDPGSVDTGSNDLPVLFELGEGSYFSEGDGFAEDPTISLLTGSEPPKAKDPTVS", "conditions": "protein: recombinant; tags: N-terminal GST; chain copies: 3; dsDNA, one strand shown", "method_in_brief": "as §1"}, "SPIC": {"biological_target": "T2, SPIC (Homo sapiens, UniProt Q8N5J4 1-248)", "T2 sequence": "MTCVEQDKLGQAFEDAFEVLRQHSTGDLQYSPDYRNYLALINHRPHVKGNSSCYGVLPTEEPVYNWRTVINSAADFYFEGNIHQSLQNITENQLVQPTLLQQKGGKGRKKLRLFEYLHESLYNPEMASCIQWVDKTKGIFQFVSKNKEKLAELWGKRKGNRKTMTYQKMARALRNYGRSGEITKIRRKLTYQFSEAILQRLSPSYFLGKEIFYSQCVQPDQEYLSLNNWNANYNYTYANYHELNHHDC", "conditions": "protein: recombinant; tags: N-terminal GST; dsDNA, one strand shown", "method_in_brief": "as §1"}, "ELF4": {"biological_target": "ELF4 (Homo sapiens, UniProt Q99607 1-663)", "sequence (Q99607 whole entry)": "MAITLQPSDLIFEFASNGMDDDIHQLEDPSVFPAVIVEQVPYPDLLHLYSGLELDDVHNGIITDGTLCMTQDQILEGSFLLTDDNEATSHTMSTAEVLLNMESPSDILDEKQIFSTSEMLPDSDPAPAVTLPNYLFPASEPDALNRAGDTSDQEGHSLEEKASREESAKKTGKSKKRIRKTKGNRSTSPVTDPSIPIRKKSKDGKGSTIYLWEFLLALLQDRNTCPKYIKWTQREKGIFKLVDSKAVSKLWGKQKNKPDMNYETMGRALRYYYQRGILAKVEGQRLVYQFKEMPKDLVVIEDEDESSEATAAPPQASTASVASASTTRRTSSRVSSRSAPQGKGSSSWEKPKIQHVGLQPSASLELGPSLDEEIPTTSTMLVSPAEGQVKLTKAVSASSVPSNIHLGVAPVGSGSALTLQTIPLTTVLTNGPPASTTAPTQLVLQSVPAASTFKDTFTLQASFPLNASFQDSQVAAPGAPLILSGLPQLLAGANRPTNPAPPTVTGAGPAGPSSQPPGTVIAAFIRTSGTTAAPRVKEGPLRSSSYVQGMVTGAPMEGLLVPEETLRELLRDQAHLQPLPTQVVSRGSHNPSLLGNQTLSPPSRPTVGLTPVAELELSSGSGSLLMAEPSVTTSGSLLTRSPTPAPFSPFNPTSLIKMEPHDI", "conditions": "protein: recombinant; tags: N-terminal GST; dsDNA, one strand shown", "method_in_brief": "as §1"}, "ELK4": {"biological_target": "T3, ELK4 (Homo sapiens, UniProt P28324-2 1-405)", "T3 sequence": "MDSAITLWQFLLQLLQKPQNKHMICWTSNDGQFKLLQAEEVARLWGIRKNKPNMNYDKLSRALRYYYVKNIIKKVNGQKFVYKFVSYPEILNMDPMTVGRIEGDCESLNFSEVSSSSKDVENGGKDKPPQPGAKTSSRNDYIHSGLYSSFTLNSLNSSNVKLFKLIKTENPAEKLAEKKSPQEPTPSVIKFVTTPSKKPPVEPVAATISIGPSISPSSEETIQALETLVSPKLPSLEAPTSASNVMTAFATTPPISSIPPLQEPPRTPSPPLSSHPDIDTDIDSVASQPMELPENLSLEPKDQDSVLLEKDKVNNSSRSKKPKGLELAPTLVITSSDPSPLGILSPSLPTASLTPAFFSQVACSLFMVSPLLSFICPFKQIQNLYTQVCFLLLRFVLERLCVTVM", "conditions": "protein: recombinant; tags: N-terminal GST; dsDNA, one strand shown", "method_in_brief": "as §1"}, "ETV2": {"biological_target": "T4, ETV2 (Homo sapiens, UniProt O00321 1-342)", "T4 sequence": "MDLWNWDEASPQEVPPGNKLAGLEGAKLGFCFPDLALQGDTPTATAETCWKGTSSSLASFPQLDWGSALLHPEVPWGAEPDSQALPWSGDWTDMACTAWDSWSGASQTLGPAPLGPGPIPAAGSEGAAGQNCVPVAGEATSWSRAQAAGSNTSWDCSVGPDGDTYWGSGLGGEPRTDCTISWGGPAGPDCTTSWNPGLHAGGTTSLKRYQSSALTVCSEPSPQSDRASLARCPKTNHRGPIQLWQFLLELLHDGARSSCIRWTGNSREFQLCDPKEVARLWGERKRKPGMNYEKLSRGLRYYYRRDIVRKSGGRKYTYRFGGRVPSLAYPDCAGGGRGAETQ", "conditions": "protein: recombinant; tags: N-terminal GST; dsDNA, one strand shown", "method_in_brief": "as §1"}, "ELF3": {"biological_target": "T5, ELF3 (Homo sapiens, UniProt P78545 1-371)", "T5 sequence": "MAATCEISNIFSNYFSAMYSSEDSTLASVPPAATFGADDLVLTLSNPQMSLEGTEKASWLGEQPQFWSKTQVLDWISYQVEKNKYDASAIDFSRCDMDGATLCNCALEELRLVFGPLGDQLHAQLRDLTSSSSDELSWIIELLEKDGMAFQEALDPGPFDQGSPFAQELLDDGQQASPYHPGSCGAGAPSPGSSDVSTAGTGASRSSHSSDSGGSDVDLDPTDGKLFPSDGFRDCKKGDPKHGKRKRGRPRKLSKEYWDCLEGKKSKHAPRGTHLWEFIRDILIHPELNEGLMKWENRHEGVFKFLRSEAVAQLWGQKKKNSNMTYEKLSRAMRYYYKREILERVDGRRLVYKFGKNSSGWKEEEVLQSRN", "conditions": "protein: recombinant; tags: N-terminal GST; dsDNA, one strand shown", "method_in_brief": "as §1"}, "CRX": {"biological_target": "CRX (Homo sapiens, UniProt O43186 1-299)", "sequence (O43186 whole entry)": "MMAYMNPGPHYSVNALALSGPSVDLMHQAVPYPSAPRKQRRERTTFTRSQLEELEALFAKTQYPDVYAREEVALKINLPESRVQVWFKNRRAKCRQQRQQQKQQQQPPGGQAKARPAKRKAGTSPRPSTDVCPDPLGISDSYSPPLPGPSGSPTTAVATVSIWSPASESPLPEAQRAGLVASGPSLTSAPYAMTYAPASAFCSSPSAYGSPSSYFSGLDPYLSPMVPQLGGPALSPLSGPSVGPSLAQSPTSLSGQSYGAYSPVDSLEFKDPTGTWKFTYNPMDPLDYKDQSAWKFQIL", "conditions": "protein: recombinant; tags: N-terminal GST; dsDNA, one strand shown", "method_in_brief": "as §1"}},
  "data": [
    {"sequence": "TCTTCA", "values": [
      {"measurement": "binding signal", "setting": "FEV", "result": "1.15 fold enrichment (6-mer frequency, TF over GST control)"},
      {"measurement": "binding signal", "setting": "ETV5", "result": "1.17 fold enrichment (6-mer frequency, TF over GST control)"},
      {"measurement": "binding signal", "setting": "HSF1", "result": "1.24 fold enrichment (6-mer frequency, TF over GST control)"},
      {"measurement": "binding signal", "setting": "SPIC", "result": "1.14 fold enrichment (6-mer frequency, TF over GST control)"},
      {"measurement": "binding signal", "setting": "ELF4", "result": "1.2 fold enrichment (6-mer frequency, TF over GST control)"},
      {"measurement": "binding signal", "setting": "ELK4", "result": "1.07 fold enrichment (6-mer frequency, TF over GST control)"},
      {"measurement": "binding signal", "setting": "ETV2", "result": "1.18 fold enrichment (6-mer frequency, TF over GST control)"},
      {"measurement": "binding signal", "setting": "ELF3", "result": "1.46 fold enrichment (6-mer frequency, TF over GST control)"},
      {"measurement": "binding signal", "setting": "CRX", "result": "1.14 fold enrichment (6-mer frequency, TF over GST control)"}
    ]}
  ]
}
